High-throughput results deposited in PubChem by National Center for Advancing Translational Sciences (NCATS).
G9a block = inhibitors of human histone lysine methyltransferase G9a | Q96KQ7 | AID 504332 | G9a H3K9 monomethylation, AlphaScreen, 2 h | 350,000 tested, 8.8% active | Potency, µM (top dose mostly 102 µM), without a hit: at the top dose activity, negative = inhibition, most hits filed as inhibitors; note: % is set by controls: 0 for no effect and ±100 for the full control effect; nearly all actives have a fitted effect of over 75% in size
Target sequence (Q96KQ7 913-1193 limits assumed): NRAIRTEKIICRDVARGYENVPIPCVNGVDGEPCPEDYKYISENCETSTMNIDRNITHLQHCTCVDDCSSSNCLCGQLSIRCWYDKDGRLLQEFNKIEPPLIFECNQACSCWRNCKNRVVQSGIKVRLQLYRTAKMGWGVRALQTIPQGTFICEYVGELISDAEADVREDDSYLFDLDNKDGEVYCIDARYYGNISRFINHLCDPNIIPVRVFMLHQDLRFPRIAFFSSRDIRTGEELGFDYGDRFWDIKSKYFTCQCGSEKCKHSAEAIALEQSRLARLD
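Signal arises when biotinylated H3K9 peptide, once monomethylated, bridges streptavidin donor and antibody-captured acceptor beads. Enzyme at 20 nM was preincubated 15 min with test compounds; peptide 500 nM and SAM 20 uM then reacted for 2 h.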
BAZ2B block = BAZ2B (human) inhibition | AlphaScreen BAZ2B-H3K14Ac peptide displacement | Potency, µM (series often up to 114 µM), inactives show at the top dose activity change, negative = inhibition, usual class: inhibitors | Q9UIF8 | 360,000 tested, 4.4% active | AID 504333; note: % is set by controls: 0 for no effect and ±100 for the full control effect; nearly all actives have a fitted effect of over 60% in size
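Protein-peptide AlphaScreen: BAZ2B 50 nM, b-H3K14Ac 50 nM, 1x PBS pH 7.4 + 0.01% Tween-20. Preincubation 30 min RT; cpd 30 min RT (top 110 uM); beads 20 min RT, light-protected.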
HP1b chromo inh = blocks HP1-beta chromodomain binding to methylated histone tails. 390,000 tested, 0.56% active. Potency, µM (doses to about 114 µM), inactives show at the top dose activity change, negative = inhibition, actives largely listed as inhibitors. AlphaScreen HP1-beta / biotin-H3K9me3 peptide binding; note: nearly all actives have a fitted effect of over 70% in size
Target sequence (P83916 whole entry, looked up): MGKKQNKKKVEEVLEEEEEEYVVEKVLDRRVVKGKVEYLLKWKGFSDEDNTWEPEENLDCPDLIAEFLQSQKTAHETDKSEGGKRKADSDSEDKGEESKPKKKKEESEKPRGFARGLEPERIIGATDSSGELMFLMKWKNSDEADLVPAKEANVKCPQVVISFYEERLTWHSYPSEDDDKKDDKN
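Compound inhibition of the preformed complex between 50 nM HP1-beta and 50 nM biotinylated H3K9me3 peptide was read by AlphaScreen. Buffer was PBS pH 7.4 with 0.01% Tween-20. Incubations ran 30 min at room temperature, with 10 ug/mL donor/acceptor beads.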
JMJD2A Tudor = inhibitors of human JMJD2A Tudor domain; O75164; AlphaScreen JMJD2A-Tudor / H3K4me3 peptide binding; Potency, µM (titrated, usually from 114 µM), without a hit: at the top dose activity change, negative = inhibition, usual class: inhibitors; 390,000 tested, 4.4% active; AID 504339; note: % is set by controls: 0 for no effect and ±100 for the full control effect; nearly all actives have a fitted effect of over 50% in size
Sfp inh = blocks B. subtilis Sfp PPTase activity | AID 1490 | Potency, µM, inactives show largest response in the series, negative = inhibition, actives largely listed as inhibitors | Q9F4F7 | Biochemical Sfp PPTase activity, qHTS | 310,000 tested, 3.5% active;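 note: the enzyme is Sfp with the accession as filed and its product quenches rhodamine fluorescence; 0% = enzyme reaction without inhibitor and -100% = no enzyme wells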
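Fluorescence-quenching assay: 15 nM Sfp-PPTase preincubated 15 min at room temperature with compound, then 5 uM rhodamine-CoA and 12.5 uM BHQ-2-labelled YbbR peptide added. Fluorescence (ex 525/em 598 nm) read at start and after 30 min; difference gives rate.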
Starred values were filed as active, the others as inactive; u = inconclusive; x = no result shown; ! = repeats disagree; [ ] = dose if it differs, or a comment. The list is not random: actives were taken first. Their share in the collection is about 12%. Calls come from the whole dose curve; as a rule, active = well fitted curve in the direction sought with a large enough effect; inconclusive = small, poorly fitted or top-dose-only effect, or another doubt; inactive = no such curve, though single readings can be large; an effect the other way counts as inactive or inconclusive. Potency is the fitted concentration of half-maximal effect.

SMILES	G9a block	BAZ2B block	HP1b chromo inh	JMJD2A Tudor	Sfp inh
COCCNC(=O)CN1CCN(C(c2ccccc2)c2ccccc2)CC1	14.1µM*	u	u	8.91µM*	u
Cc1ccc(-c2nc3s/c(=C\c4ccco4)c(=O)n3n2)cc1	50.1µM*	50.1µM*	-14.2%	50.1µM*	2.5%
Cc1nn(-c2ccccc2)c(N)c1N=Nc1ccc2ccccc2c1	39.8µM*	12.6µM*	u	39.8µM*	u
O=C(Nc1ccc2c(c1)CCC2)c1cc(S(=O)(=O)Nc2ccc(F)cc2)c(Cl)cc1Cl	10µM*	-6.6%	-4.5%	u	13.9%
Cc1cccc(Cn2cc(/C=C(/C#N)C(=O)Nc3cccc(Cl)c3)c3ccccc32)c1	17.9%[59 µM]	2.5%	6.9%	-2.9%	x
CCCCCCCCCn1ccc(=N)cc1	5.3%	4.8%	22.4%	-10.4%	-23.8%
CCOc1ccc(NC(=O)CSc2oc(-c3ccc(F)cc3)nc2S(=O)(=O)c2ccc(C)cc2)cc1	-0.4%[59 µM]	3.2%	36.7%	14.0%	x
COC(=O)c1ccc(N2CCC(c3cc(-c4ccc(OC)cc4)n[nH]3)CC2)c([N+](=O)[O-])c1	15.8µM*	u	-19.0%	u	u
CN(Cc1nccs1)C(=O)CC1C(=O)NCCN1Cc1ccc(-c2ccccc2)cc1 (stereo not given)	u	-35.4%	-1.2%	u	44.7µM*
CCOCCCn1c(=S)[nH]c2ncccc2c1=O	56.2µM*	-12.8%	55.3%	22.4µM*	u
O=C(Cn1cccn1)N1CCCC(Nc2ccc(F)c(F)c2)C1 (stereo not given)	u	-13.7%	29.1%	-10.3%	17.2%
O=C(COc1ccc(Cl)cc1Cl)NC(=S)Nc1ccccc1C(=O)O	x	u	x	x	-18.0%
COc1ccc(C2NC(c3ccc(OC)cc3)C([N+](=O)[O-])C(C)(C)C2[N+](=O)[O-])cc1 (stereo not given)	4.8%[0.501 µM]	-7.5%	23.4%	-29.7%	-0.5%
CC(C(=O)Nc1ccc(F)c(F)c1)N1CCN(C)CC1 (stereo not given)	u	22.4µM*	35.5µM*	3.16µM*	u
CCOC(=O)C(C)n1cnc2c(nnn2-c2ccccc2)c1=O (stereo not given)	14.6%	-22.2%	41.3%	2.0%	9.6%
COc1ccc(NC(=O)c2nc(S(=O)(=O)Cc3ccc(C)cc3)ncc2Cl)cc1	u	1.9%	33.5%	-14.8%	x
O=C(CCCN1C(=O)/C(=C/c2ccccc2OC(F)F)SC1=S)Nc1cccnc1	x	x	-22.9%	17.8µM*	x
CN(C)CCN1C(=O)C(=O)/C(=C(/O)c2ccc(F)cc2)C1c1ccccc1F (stereo not given)	79.4µM*	-34.8%	13.5%	-21.1%	-3.9%
CCC1=NN(C(=O)c2ccc(Cl)cc2)C(O)(c2ccccc2)C1 (stereo not given)	x	50.1µM*	16.1%	-31.6%	8.8%
COc1ccccc1CNC(=O)C1=CCN(S(=O)(=O)c2ccc(C)cc2)CC1	50.1µM*	-12.9%	18.6%	-15.6%	4.9%
CN(C)c1ccc(C(=O)OCC(=O)Nc2ccc(N3CCOCC3)cc2)cc1	-0.3%	-1.7%	24.1%	4.4%	9.4%
O=[N+]([O-])c1cc(Cl)ccc1Oc1ccc(-c2nnco2)cc1	u	-24.1%	21.1%	-10.5%	0.4%
CCOc1ccc(/C(O)=C2/C(=O)C(=O)N(CC3CCCO3)C2c2ccco2)cc1 (stereo not given)	u	2.0%	17.7%	79.4µM*	-9.2%
Cc1ccc(C(=O)Nc2cccnc2)cc1S(=O)(=O)N1CCCCCC1	37.9%	-24.1%	26.5%	-8.8%	8.2%
COc1ccc(C(=O)CNc2ccccc2Br)cc1	7.6%	37.2%	160.6%	54.2%	-8.1%
SMILES	G9a block	BAZ2B block	HP1b chromo inh	JMJD2A Tudor	Sfp inh
Cc1nn(-c2ccccc2)c2c1C1(C(=O)N3c4c(cccc41)C(C)CC3(C)C)C(C#N)=C(N)O2 (stereo not given)	10µM*	u	-25.4%	u	-8.0%
Oc1ccc(/C=N/NC(=S)NCCN2CCOCC2)c(O)c1	u	10µM*	7.8%	56.2µM*	7.5%
Cc1ccc2[nH]c3c(c2c1)CN(C(=O)CN1CCN(c2ccccn2)CC1)CC3	20µM*	50.1µM*	-1.8%	-34.6%	-12.3%
Cc1c(N(C)S(=O)(=O)c2cccc(C(=O)NC(C)C)c2)c(=O)n(-c2ccccc2)n1C	31.6µM*	-2.5%	6.4%	-23.2%	79.4µM*
COc1ccc(OC)c(-n2c(C)cc(C=O)c2C)c1	-28.9%	-36.6%	18.1%	-17.5%	9.0%
Cc1c(NC(=O)C(C)OC(=O)c2c3c(nc4ccccc24)CCC3)c(=O)n(-c2ccccc2)n1C (stereo not given)	50.1µM*	50.1µM*	8.9%	u	15.2%
Cc1nc2ccccc2n1/C(=N\S(=O)(=O)c1ccccc1)c1ccccc1	50.1µM*	1.1%	33.6%	-11.0%	18.0%
O=C1CC(=O)N(Cc2ccco2)C(=O)N1	u	39.8µM*	-78.6%	4.47µM*	50.1µM*
O=C(COc1ccc(Cl)cc1)Nc1nnc(C2=COCCO2)o1	7.3%	20µM*	17.9%	3.55µM*	2.4%
NS(=O)(=O)c1ccc(NCc2ccccc2OCc2ccc(F)cc2)cc1	u	56.2µM*	7.4%	-27.9%	-6.8%
O=C(COc1cc(Cl)c(Cl)cc1Cl)Nc1cccc(O)c1	19.4%	-6.3%	49.0%	-7.7%	8.7%
COc1ccc(N2CCN(C(CNS(=O)(=O)c3ccc(OC)c(C)c3)c3ccco3)CC2)cc1 (stereo not given)	7.94µM*	25.1µM*	u	25.1µM*	x
Cc1ccc(-n2cc3c(-c4cccc(Br)c4)nnc(C)c3n2)cc1	-32.3%	-1.6%	4.1%	-11.7%[57.1 µM]	-10.2%
COc1ccc(/C(O)=C2\C(=O)C(=O)N(Cc3ccco3)C2c2cc(OC)ccc2OC)cc1 (stereo not given)	-81.2%[59 µM]	u	2.5%	89.1µM*	u
O=C(CNC(=O)c1ccco1)OCC(=O)c1ccc([N+](=O)[O-])cc1	25.1µM*	2.9%	9.0%	-31.9%	u
Cc1ccc(N=Nc2ccc(O)c(P(=O)(c3ccccc3)c3ccccc3)c2)cc1	u	u	-19.0%	11.2µM*	2.4%
COc1ccc(NC(=O)C(=O)N/N=C(\C)CC(=O)Nc2ccccn2)c(OC)c1	-35.5%	-18.9%	25.7%	-14.2%	22.5%
CC1Cc2cc(S(=O)(=O)NCc3ccccc3)ccc2N1C(=O)C1CC1 (stereo not given)	12.1%[59 µM]	-0.5%	28.3%	-4.8%	16.8%
CN(c1ccc(C(=O)NCc2ccco2)cc1)S(C)(=O)=O	16.8%[12.7 µM]	-5.1%	-25.6%	u	14.1%
c1ccc(C[C@H]2CN=C(Nc3ccccc3)N2CCCC2CCCC2)cc1	44.7µM*	u	25.7%	-29.6%	-27.1%
S=C(NCc1ccco1)Nc1cccc(Cl)c1	-44.0%[59 µM]	u	20.1%	-17.9%	-13.4%
